# NPSR antagonist: qHTS Assay for Antagonists of the Neuropeptide S Receptor: cAMP Signal Transduction; Q6W5P4; CHO-NPSR cells, cAMP TR-FRET, antagonist mode; Potency, µM (series often up to 38.3 µM), inactives show at the highest dose activity change, negative = inhibition, actives largely listed as inhibitors; 1% of 220,000 active; AID 1461, 2008; further: potency means the concentration at half of the fitted maximal effect; nearly all actives have a fitted effect of over 50% in size
# KDM4E inh: qHTS Assay for Inhibitors of Human Jumonji Domain Containing 2E (JMJD2E). 1.6% of 230,000 active. Lysine-specific demethylase 4E (Homo sapiens), B2RXH2. Potency, µM (doses to about 57.1 µM), for inactives: at the top dose activity change, negative = inhibition, most hits filed as inhibitors. JMJD2E catalytic domain, FDH-coupled NADH fluorescence (FDH is formaldehyde dehydrogenase). AID 2147, 2009; active means well fitted inhibition curve with a large enough effect, not every such curve was filed as active; inconclusive means small, poorly fitted or top-dose-only effect, or another doubt; inactive means no such curve, though single readings can be large or run the other way;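 further: potency means the concentration at half of the fitted maximal effect; 0% = wells with enzyme and -100% = buffer wells without enzyme; nearly all actives have a fitted effect of over 50% in size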
# Coupling enz: qHTS Assay for Inhibitors of Fructose-1,6-bisphosphate Aldolase from Giardia Lamblia: Coupling assay counterscreen; 0.67% of 290,000 active; activity change, negative = inhibition, % at 58.2 µM, hits read low; coupling enzyme system counterscreen, AmpLite Red fluorescence; in the data active means activity change below about -30%
#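 Fluorescence at 525 nm excitation and 598 nm emission measured inhibition of the coupled detection system without aldolase. Compounds (at 57.5 uM final) were preincubated 10 min at room temperature with coupling enzyme reagent before a 20 min substrate/AmpLite Red step.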
# RGS12 GoLoco inh: qHTS Assay for Inhibitors of RGS12 GoLoco Motif Activity (Red Fluorophore); Gai1:RGS12 GoLoco peptide FP, rhodamine, 10 min; Potency, µM (doses to about 61.6 µM), inactives show at the highest dose activity, negative = inhibition, most hits filed as inhibitors; 0.44% of 230,000 active; AID 880, 2007; active means well fitted inhibition curve with a large enough effect, not every such curve was filed as active; inactive means no such curve, though single readings can be large or run the other way; further: potency means the concentration at half of the fitted maximal effect; nearly all actives have a fitted effect of over 30% in size
# Sfp PPTase inh: qHTS Assay for Inhibitors of Bacillus subtilis Sfp phosphopantetheinyl transferase (PPTase). 4'-phosphopantetheinyl transferase ffp (Bacillus subtilis), Q9F4F7. Biochemical Sfp PPTase activity, qHTS. Potency, µM, inactives show largest response in the series, negative = inhibition, actives largely listed as inhibitors. 3.5% of 310,000 active;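 further: the enzyme is Sfp with the accession as filed and its product quenches rhodamine fluorescence; potency means the concentration at half of the fitted maximal effect; 0% = enzyme reaction without inhibitor and -100% = no enzyme wells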
#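 Compounds were incubated with enzyme (final 15 nM) for 15 min at room temperature before substrate addition started the reaction. Fluorescence at 525 nm excitation, 598 nm emission was recorded immediately and after 30 minutes.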
# ALDH1A1 block: qHTS Assay for Inhibitors of Aldehyde Dehydrogenase 1 (ALDH1A1). 7.3% of 220,000 active. Potency, µM (series often up to 75.3 µM), for inactives: top-dose activity, negative = inhibition, most hits filed as inhibitors. Purified ALDH1A1, NADH fluorescence, propionaldehyde substrate. AID 1030, 2008; active means well fitted inhibition curve with a large enough effect, not every such curve was filed as active; inconclusive means small, poorly fitted or top-dose-only effect, or another doubt; inactive means no such curve, though single readings can be large or run the other way;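 further: potency means the concentration at half of the fitted maximal effect; plate controls were no enzyme wells and a reference inhibitor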
# Target sequence (P00352 whole entry, looked up): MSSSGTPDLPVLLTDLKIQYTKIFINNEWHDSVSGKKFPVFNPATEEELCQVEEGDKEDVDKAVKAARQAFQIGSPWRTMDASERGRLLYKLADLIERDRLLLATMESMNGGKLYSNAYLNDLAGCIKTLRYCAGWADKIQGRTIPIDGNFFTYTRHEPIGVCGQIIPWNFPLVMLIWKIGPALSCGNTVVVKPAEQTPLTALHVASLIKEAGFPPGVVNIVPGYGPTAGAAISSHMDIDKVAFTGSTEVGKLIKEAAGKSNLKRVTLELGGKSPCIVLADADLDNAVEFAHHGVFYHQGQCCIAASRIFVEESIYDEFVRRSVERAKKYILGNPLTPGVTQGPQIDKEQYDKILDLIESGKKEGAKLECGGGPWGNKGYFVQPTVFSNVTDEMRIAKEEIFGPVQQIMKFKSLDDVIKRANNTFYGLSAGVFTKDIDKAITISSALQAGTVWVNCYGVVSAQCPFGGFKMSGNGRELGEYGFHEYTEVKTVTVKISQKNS
# Starred values were filed as active, the others as inactive; ? = inconclusive; . = no result shown; ! = a repeat was not active; [ ] = another dose, or the depositor's remark. Shown are actives, neighbours in structure and some others; about 8.5% of the full set was active somewhere. Unless noted, the call rests on the fitted dose curve; in most records, active means well fitted curve in the direction sought with a large enough effect; inconclusive means small, poorly fitted or top-dose-only effect, or another doubt; inactive means no such curve, though single readings can be large; an effect the other way counts as inactive or inconclusive. Unless noted, on the % scale 0 is the no-effect control and ±100 the full control effect.
SMILES,NPSR antagonist,KDM4E inh,Coupling enz,RGS12 GoLoco inh,Sfp PPTase inh,ALDH1A1 block
CC1CCCC(C)N1c1nnc(NC(=O)Cn2c(=O)oc3ccccc32)s1 (stereo unspecified),-6.0%[46.1 µM],-0.8%,0.8,5.9%,4.3%,?
O=C(O)CCC(CP(=O)(O)O)C(=O)O (stereo unspecified),.,.,1.0,.,-7.3%,.
CC(=O)Nc1ccc(NC(=O)Oc2ccccc2)cc1,-14.7%[46.1 µM],9.7%,-1.1,2.9%,11.7%,?
O=C1NC(=O)C(=Cc2ccc(-c3cc(Cl)ccc3[N+](=O)[O-])o2)C(=O)N1,?,-29.3%,1.6,34.9%,-102.1%,22.4µM*
O=C(NC1CN2CCC1CC2)c1ccc(-c2ccc([N+](=O)[O-])cc2)o1 (stereo unspecified),-13.1%,-2.2%,1.0,0.8%,56.2µM*,0.447µM*
CC(=O)O.CC(=O)O.[Cd],.,20µM*,0.3,7.1%,25.1µM*,12.6µM*
[N-]=[N+]=[N-],.,.,.,8.8%,.,17.8µM*
COC[C@H]1OC(=O)c2coc3c2[C@@]1(C)C1=C(C3=O)C2CCC(=O)[C@@]2(C)C[C@H]1OC(C)=O (stereo partly specified),?,-2.3%,-20.5,-6.6%,?,28.2µM*!
CCCCCCCCCCCCCCCC[N+](C)(C)C,.,-10.6%,2.9,-1.8%,44.7µM*!,1.0%
CN(C(=O)CNC(=O)OCc1ccccc1)c1ccc(Br)cc1C(=O)c1ccccc1Cl,-10.8%,-6.9%,0.8,3.3%,9.9%,?
Cc1ccc(N)cc1[N+](=O)[O-],.,.,.,28.4%,.,?
c1nc[nH]n1,.,.,.,7.0%,.,1.2%
S=P(Nn1cnnc1)(c1ccc(Br)cc1)c1ccc(Br)cc1,-42.2%,-24.7%,0.9,1.0%,79.4µM*,?
CC(C)(C)OOC(C)(C)C,.,.,.,5.6%,.,-4.1%
O=C(CNC(=O)OCc1ccccc1)Nc1ccc(Br)cc1C(=O)c1ccccc1Cl,-48.5%,-16.5%,-1.7,-2.4%,28.2µM*,8.4%
Cc1cc(OC(=O)N(C)C)nn1C(=O)N(C)C,.,.,-0.7,.,-10.8%,.
N#CC(C#N)=NNc1ccc(S(=O)(=O)N2CCCC2)cc1,-28.6%,-3.9%,17.9,0.3%,-5.2%,?
COc1ccc(C(=O)O[C@H]2CC[C@@]3(C)[C@H]4CC[C@H]5[C@]3(C[C@]3(O)[C@H]6CN7C[C@H](C)CC[C@H]7[C@](C)(O)[C@]6(O)[C@H](O)C[C@]53O)O[C@]24O)cc1OC,.,.,.,8.2%[14.2 µM],.,9.3%[13.5 µM]
CC([C@H](O)c1ccccc1)N(C)C (stereo partly specified),.,?,5.1,-6.9%,18.4%,20µM*
Cc1cc(C=O)c(C)n1C1CCCCC1,-1.7%[46.1 µM],-3.2%,-9.6,4.4%,0.6%,22.4µM*
CCOC(=O)CN1C(=O)C2(C(C#N)=C(N)Oc3ccccc32)C(C(=O)OC)=C1C (stereo unspecified),-1.3%[46.1 µM],11.6%,1.3,2.4%,13.7%,7.94µM*
CCCOC(=O)c1ccccc1C(=O)OCCC,.,.,.,2.9%,.,?
CN1C(=O)C(=Cc2ccc(-c3cccc(Cl)c3)o2)C(=O)N(C)C1=O,-13.7%,-4.2%,3.7,22.3%,?,?
CCN1C[C@@]2(COC)CCC(OC)[C@]34C5C[C@]6(O)[C@@H](OC)C[C@](OC(C)=O)(C([C@H](OC)C23)[C@H]14)C5[C@H]6OC(=O)c1ccc(OC)cc1 (stereo partly specified),.,.,-0.7,.,29.3%,.
CCOC(=O)c1c(/N=C/C2C(=O)NC(=S)NC2=O)sc(C)c1C,-12.3%,-4.3%,-10.1,92.4%,25.1µM*,20µM*
SMILES,NPSR antagonist,KDM4E inh,Coupling enz,RGS12 GoLoco inh,Sfp PPTase inh,ALDH1A1 block
CN(C)CCCc1cccnc1,.,.,.,9.8%[14.2 µM],.,2.0%[13.5 µM]
CCCCCCCCOC(=O)c1ccccc1C(=O)OCCCCCCCC,.,.,.,4.6%,-9.7%,25.1µM*
CCOC(=O)c1c(/N=C/C2C(=O)NC(=S)NC2=O)sc2c1CCC2,3.5%,?,-0.9,29.4%,12.6µM*,17.8µM*
CC[C@@H]1[C@@H]2C[C@H]3[C@H]4N(C)c5ccccc5[C@@]45C[C@@H]([C@@H]2[C@@H]5O)N3[C@H]1O,.,4.7%[25.5 µM],-0.3,-22.0%[21.6 µM],14.5%,-6.0%[20.9 µM]
COc1ccc2c(c1)NP(=S)(Oc1ccccc1)N2 (stereo unspecified),-0.3%,?,-4.4,-2.6%,31.6µM*,.
COc1cccc(-n2c(=S)[nH]c3ccccc3c2=O)c1,-3.5%,-6.7%,-0.9,4.1%,16.6%,4.7%
CN1CCC(O)(c2ccc(Cl)cc2)C(C(=O)c2ccc(Cl)cc2)C1 (stereo unspecified),-5.7%,2.7%,1.6,-0.2%,-8.0%,0.112µM*
CCc1ccc(/C=C(/C#N)C(N)=S)cc1,2.1%,?,-2.7,-1.5%,?,31.6µM*
CCOC(=O)c1cc(C)sc1/N=C/C1C(=O)NC(=S)NC1=O,-45.6%,?,-3.4,36.1%,20µM*,7.08µM*
CN1C[C@H](C(=O)N[C@]2(C)O[C@@]3(O)C4CCCN4C(=O)[C@H](Cc4ccccc4)N3C2=O)C[C@@H]2c3cccc4[nH]cc(c34)C[C@H]21 (stereo partly specified),?,-5.9%,-0.9,3.6%,-25.4%,-12.0%
CCOC(=O)CC1=C(C(=O)OCC)C2(C(=O)N1CC(=O)OC)C(C#N)=C(N)Oc1ccccc12 (stereo unspecified),-2.6%[46.1 µM],-1.9%,-2.8,4.1%,12.7%,1.12µM*
N#CC(C#N)=Cc1ccc(N2CCCC2)cc1,-2.7%,-12.3%,-0.1,1.0%,-1.1%,10µM*
CC(=O)OCOCC(=O)OCO[P+](=O)C(OCOC(C)=O)c1cc([N+](=O)[O-])ccc1Oc1ccc(Br)cc1 (stereo unspecified),.,.,.,-3.2%,18.3%,5.6%
O=C(N[C@H]1CN2CCC1CC2)c1ccc(Cl)cc1,.,-5.7%,2.9,10.8%,-17.8%,6.4%
COc1ccc(CN2CCN(Cc3ccccc3OC)CC2)cc1,.,.,2.7,.,?,.
CN(C)c1ccc(NC(=O)Oc2ccccc2)cc1,-10.8%[46.1 µM],?,-1.8,-8.4%,79.4µM*,?
C[C@H](N)Cc1ccccc1,.,.,.,.,7.0%,.
O=C1NC(=O)N(c2ccccc2)C(=O)/C1=C\c1ccc([N+](=O)[O-])s1,-5.5%,?,-11.7,100.7%,12.6µM*,.
CCc1nnc(NC(=O)CSc2ccc(-c3ccco3)nn2)s1,-6.3%,?,-5.6,26.7%,28.2µM*,?
CCN1C(=O)C(=Cc2cc(C)n(C3CC3)c2C)C(=O)N(CC)C1=S,-54.1%,-2.4%,-0.5,189.0%,?,10µM*
N#CC(C#N)=NNc1ccc(OC(F)(F)F)cc1,.,-16.7%,12.0,3.0%,?,2.82µM*
Cc1c(N=Cc2c(O)n(Cc3ccccc3)c(=O)[nH]c2=O)c(=O)n(-c2ccccc2)n1C,-2.3%,2.7%,2.1,-0.3%,8.3%,-12.5%
Cc1cc(/C=C2/C(=O)NC(=O)N(C)C2=O)c(C)n1-c1ccccc1,2.0%,-5.3%,1.6,20.4%,-0.2%,2.0%
OC1(c2ccc(F)cc2)CC2CCC(C1)N2Cc1nnnn1C1CCCCC1 (stereo unspecified),-26.6%[46.1 µM],-7.2%,4.3,4.7%,19.8%,0.631µM*
CN1CCc2nc3sc(C#N)c(N)c3c(-c3cccs3)c2C1,12.6µM*,-14.5%,-0.9,36.4%,50.1µM*,-2.5%

# Compound activity deposited in PubChem BioAssay by National Center for Advancing Translational Sciences (NCATS).
